About 75 (2%) of roughly 3,200 compounds showed an effect of 50% or more. This is one part of a sample in which strong results are shown more often than they occur.
The molecules below were run on T1, S. aureus MSSA476. Conditions: relative growth, OD600, TSB; 25 µM; inhibitor.
T1 construct: MSSA476
Set-up: species or system S. aureus MSSA476 (TSB) or V. cholerae SAD30 (LB); 384-well bacterial growth screen at 25 uM, OD600 relative to DMSO control

Compound	% of control remaining [%]
N#CC(=Cc1c(F)cccc1F)C(=O)NCCc1ccccc1 [8-D18, 2-cyano-3-(2,6-difluorophenyl)-N-(2-phenylethyl)prop-2-enamide]	118.174
O=C(CCl)c1cscn1 [10-L08, 2-chloro-1-(1,3-thiazol-4-yl)ethan-1-one]	27.8125
O=C(CCl)c1cn(-c2ccc(F)cc2)nn1 [10-F05]	0
CCc1cc(SC#N)cc(C)c1NC(=O)CCl [4-M04, 2-chloro-N-[4-(cyanosulfanyl)-2-ethyl-6-methylphenyl]acetamide]	101.382
C=CC(=O)N1CCC(C(=O)Nc2ccc(CC)cc2)CC1 [3-J12, N-(4-ethylphenyl)-1-(prop-2-enoyl)piperidine-4-carboxamide]	97.5185
O=C(CCl)c1c(-c2ccccc2)[nH]c2ccccc12 [10-E05, 2-chloro-1-(2-phenyl-1H-indol-3-yl)ethan-1-one]	159.063
C=CC(=O)N(CC)Cc1cn(C)nn1 [2-O09, N-ethyl-N-[(1-methyl-1H-1,2,3-triazol-4-yl)methyl]prop-2-enamide]	106.527
O=C(CCl)N1N=C(c2cccc(F)c2)CC1c1cccs1 (stereo not drawn) [4-E22, 2-chloro-1-[3-(3-fluorophenyl)-5-(thiophen-2-yl)-4,5-dihydro-1H-pyrazol-1-yl]ethan-1-one]	121.582
O=C1C=CC(=O)N1c1cccc(O)c1 [10-O07, 1-(3-hydroxyphenyl)-2,5-dihydro-1H-pyrrole-2,5-dione]	125.313
C=CC(=O)N1CCC(c2ncc(C(=O)O)o2)CC1 [2-G19, 2-[1-(prop-2-enoyl)piperidin-4-yl]-1,3-oxazole-5-carboxylic acid]	116.275
COC(=O)c1cccc(C(=O)CCl)c1 [10-I11, methyl 3-(2-chloroacetyl)benzoate]	61.5625
CC1CCN(C(=O)CCl)c2cc(Cl)ccc2S1 (stereo not shown) [4-G16, 2-chloro-1-(7-chloro-2-methyl-2,3,4,5-tetrahydro-1,5-benzothiazepin-5-yl)ethan-1-one]	93.3778
CCc1nsc(N2CCN(C(=O)C(C#N)=Cc3ccco3)CC2)n1 [9-K05, 2-[4-(3-ethyl-1,2,4-thiadiazol-5-yl)piperazine-1-carbonyl]-3-(furan-2-yl)prop-2-enenitrile]	96.779
C=CC(=O)NC12CC3(C)CC(C)(CC(O)(C3)C1)C2 [1-K17, N-(3-hydroxy-5,7-dimethyladamantan-1-yl)prop-2-enamide]	111.473
O=C(CCl)Nc1ccc(Oc2ccccc2)cc1 [4-J09, 2-chloro-N-(4-phenoxyphenyl)acetamide]	73.5588
C=CC(=O)N1CCCN(C(=O)c2ccc(OC)cc2)CC1 [3-A21, 1-[4-(4-methoxybenzoyl)-1,4-diazepan-1-yl]prop-2-en-1-one]	128.864

Compound	% of control remaining [%]
Cc1cccc(-n2cc(C(=O)CCl)nn2)c1 [10-L07]	0
Cc1cc(C(=O)CCl)c(C)n1Cc1cccs1 [10-D03, 2-chloro-1-{2,5-dimethyl-1-[(thiophen-2-yl)methyl]-1H-pyrrol-3-yl}ethan-1-one]	122.5
Cc1ccc(C=C(C#N)C(=O)NC2CCCCC2)cc1C [8-G10, 2-cyano-N-cyclohexyl-3-(3,4-dimethylphenyl)prop-2-enamide]	108.216
C=CC(=O)NC1CCCN(C(=O)CCC(F)(F)F)C1 (stereo not drawn) [1-B03, N-[1-(4,4,4-trifluorobutanoyl)piperidin-3-yl]prop-2-enamide]	102.681
N#CC(=Cc1cccc(Cl)c1Cl)C(=O)NCCc1ccccc1 [8-J06, 2-cyano-3-(2,3-dichlorophenyl)-N-(2-phenylethyl)prop-2-enamide]	0.6639
C=CC(=O)N(C)Cc1cn(C)nc1C(C)C [3-F15, N-methyl-N-{[1-methyl-3-(propan-2-yl)-1H-pyrazol-4-yl]methyl}prop-2-enamide]	119.808
C=CC(=O)N(C)c1ccccc1C(=O)NC [2-O18, N-methyl-2-(N-methylprop-2-enamido)benzamide]	115.231
N#CC(=Cc1cnc2ccc(C#N)cn12)C(=O)Nc1ccc(F)cc1 [9-E20, 2-cyano-3-{6-cyanoimidazo[1,2-a]pyridin-3-yl}-N-(4-fluorophenyl)prop-2-enamide]	103.67
COc1cccc(N2C(=O)C=CC2=O)c1 [10-K03, 1-(3-methoxyphenyl)-2,5-dihydro-1H-pyrrole-2,5-dione]	124.375
O=C(CCl)c1ccc(Cl)c(Cl)c1 [10-L16, 2-chloro-1-(3,4-dichlorophenyl)ethan-1-one]	5
Cc1cc(C(=O)CCl)c(C)n1-c1ccc(C(C)(C)C)cc1 [10-N20, 1-[1-(4-tert-butylphenyl)-2,5-dimethyl-1H-pyrrol-3-yl]-2-chloroethan-1-one]	101.875
CC(Cl)C(=O)N1CCNC(=O)C1Cc1nc2ccccc2o1 (stereo not drawn) [6-P03, 3-[(1,3-benzoxazol-2-yl)methyl]-4-(2-chloropropanoyl)piperazin-2-one]	97.3171
O=C(CCl)N1N=C(c2cccs2)CC1c1ccc(F)cc1 (stereo not shown) [4-O20, 2-chloro-1-[5-(4-fluorophenyl)-3-(thiophen-2-yl)-4,5-dihydro-1H-pyrazol-1-yl]ethan-1-one]	137.589
CC(NC(=O)C(C#N)=Cc1cccc(Cl)c1Cl)c1ccccc1 (stereo not shown) [9-N04, 2-cyano-3-(2,3-dichlorophenyl)-N-(1-phenylethyl)prop-2-enamide]	0.5993
O=C(CCl)c1ccccn1 [10-J03, 2-chloro-1-(pyridin-2-yl)ethan-1-one]	51.875

— PMC11995724, “Antibiotic target discovery by integrated phenotypic and activity-based profiling of electrophilic fragments” (Cell chemical biology, 2025)
